The campaign covered roughly 5,500 compounds. About 2,000 (36%) were called active. Another 18% or so got no clear call; they are omitted. Rule as the data show it: active = normalized growth mostly below about 0.91 (no sharp cut-off); inconclusive = no clear call, values can overlap the other calls; inactive = mostly above about 0.92. Some of the results follow.
Assay: chemical genetic growth profiling, strain panel (AID 1159580);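 also: tested at 20 µM; growth read once vehicle control cultures reached saturation at 30 °C; 1 = growth at the plate median or of vehicle wells; lower values mean less growth of the strain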
Conditions: S. cerevisiae deletion strains, growth OD

Measured: normalized growth

COc1ccc(NNC(=O)c2sc3ccccc3c2Cl)cc1
active: locus YDL214C, strain PRR2, stronger effect = lower value 0.692 | locus YER123W, strain YCK3, stronger effect = lower value 0.287 | locus YER133W, strain GLC7, stronger effect = lower value 0.663 | locus YFR019W, strain FAB1, stronger effect = lower value 0.37 | locus YGR040W, strain KSS1, stronger effect = lower value 0.681 | locus YGR052W, strain FMP48, stronger effect = lower value 0.558 | locus YGR092W, strain DBF2, stronger effect = lower value 0.117 | locus YHR030C, strain SLT2, stronger effect = lower value 0.302 | locus YHR079C, strain IRE1, stronger effect = lower value 0.502 | locus YJL095W, strain BCK1, stronger effect = lower value 0.341 | locus YJL157C, strain FAR1, stronger effect = lower value 0.544 | locus YJR066W, strain TOR1 (second series), stronger effect = lower value 0.243 | locus YKL048C, strain ELM1, stronger effect = lower value 0.658 | locus YKL067W, strain YNK1, stronger effect = lower value 0.587 | locus YKL101W, strain HSL1, stronger effect = lower value 0.657 | locus YKL203C, strain TOR2, stronger effect = lower value 0.686 | locus YLR113W, strain HOG1, stronger effect = lower value 0.293 | locus YLR133W, strain CKI1, stronger effect = lower value 0.627 | locus YLR403W, strain SFP1, stronger effect = lower value 0.563 | locus YML070W, strain DAK1, stronger effect = lower value 0.419 | locus YMR205C, strain PFK2 (second series), stronger effect = lower value 0.659 | locus YNL020C, strain ARK1, stronger effect = lower value 0.643 | locus YNL307C, strain MCK1 (second series), stronger effect = lower value 0.262 | locus YOL136C, strain PFK27, stronger effect = lower value 0.433 | locus YOR061W, strain CKA2, stronger effect = lower value 0.299 | locus YOR119C, strain RIO1, stronger effect = lower value 0.604 | locus YOR231W, strain MKK1, stronger effect = lower value 0.507 | locus YPL031C, strain PHO85, stronger effect = lower value 0.657 | locus YPL153C, strain RAD53, stronger effect = lower value 0.525 | locus YPL204W, strain HRR25, stronger effect = lower value 0.576 | locus YPL256C, strain CLN2, stronger effect = lower value 0.441
inactive: locus YAR019C, strain CDC15, stronger effect = lower value 0.921 | locus YBL105C, strain PKC1, stronger effect = lower value 0.927 | locus YBR135W, strain CKS1, stronger effect = lower value 0.915 | locus YBR136W, strain MEC1, stronger effect = lower value 0.922 | locus YBR160W, strain CDC28, stronger effect = lower value 0.927 | locus YDL017W, strain CDC7, stronger effect = lower value 0.936 | locus YDL028C, strain MPS1, stronger effect = lower value 0.929 | locus YDL101C, strain DUN1, stronger effect = lower value 0.954 | locus YDL108W, strain KIN28, stronger effect = lower value 0.93 | locus YDL132W, strain cdc53, stronger effect = lower value 0.959 | locus YDR052C, strain DBF4, stronger effect = lower value 0.935 | locus YDR054C, strain cdc34, stronger effect = lower value 0.923 | locus YDR226W, strain ADK1, stronger effect = lower value 0.938 | locus YDR477W, strain SNF1, stronger effect = lower value 0.694 | locus YFL009W, strain cdc4, stronger effect = lower value 0.941 | locus YFL029C, strain CAK1, stronger effect = lower value 0.92 | locus YFR003C, strain YPI1, stronger effect = lower value 0.93 | locus YFR028C, strain CDC14, stronger effect = lower value 0.92 | locus YHR082C, strain KSP1, stronger effect = lower value 0.656 | locus YHR205W, strain SCH9, stronger effect = lower value 0.612 | locus YIL147C, strain SLN1, stronger effect = lower value 0.924 | locus YJL128C, strain PBS2, stronger effect = lower value 0.878 | locus YJR016C, strain ILV3, stronger effect = lower value 0.903 | locus YJR066W, strain TOR1, stronger effect = lower value 0.579 | locus YKL193C, strain SDS22, stronger effect = lower value 0.923 | locus YMR001C, strain CDC5, stronger effect = lower value 0.925 | locus YMR277W, strain FCP1, stronger effect = lower value 0.926 | locus YNL006W, strain LST8, stronger effect = lower value 0.914 | locus YNL161W, strain CBK1, stronger effect = lower value 0.918 | locus YNL183C, strain NPR1, stronger effect = lower value 0.595 | locus YNL207W, strain RIO2, stronger effect = lower value 0.948 | locus YNL222W, strain SSU72, stronger effect = lower value 0.906 | locus YOL078W, strain AVO1, stronger effect = lower value 0.913 | locus YOR329C, strain SCD5, stronger effect = lower value 0.927 | locus YPL209C, strain IPL1, stronger effect = lower value 0.918 | locus YPR025C, strain CCL1, stronger effect = lower value 0.929 | locus YPR106W, strain ISR1, stronger effect = lower value 0.907 | locus YPR111W, strain DBF20, stronger effect = lower value 0.918 | strain NNK1, stronger effect = lower value 0.908 | strain TSCII, stronger effect = lower value 0.923
